Active and inactive are the calls of the source. A call without a number means that no potency is given here. The call rests on the fitted dose curve; in most records, active means well fitted cell-killing curve with a large enough effect in the repeat runs; inconclusive means weak or mixed curves, or effect the other way; inactive means flat fitted curve, though single readings scatter.
Assay: qHTS assay to identify small molecule HDAC inhibitors - cell viability counter screen (AID 1259365); further: nearly all actives have a fitted effect of over 50% in size
Settings: HCT-116 viability, CellTiter-Glo ATP luminescence, 2 h; series mostly up to 92.4 µM
Text: U.S. Tox21 Program National Center for Advancing Translational Sciences [NCATS] NIH Chemical Genomics Center [NCGC] U.S. Environmental Protection Agency [EPA] National Institutes of Environmental Health Sciences [NIEHS] National Toxicology Program [NTP] U.S. Food and Drug Administration [FDA] Tox21 Assay Overview: Histone deacetylases (HDACs) are a group of epigenetic enzymes that regulate gene expression by histone deacetylation. HDACs are capable of introducing epigenetic modifications and such aberrations contribute to the onset and progression of several human diseases, thus making HDACs a popular therapeutic target. For identifying endogenous class I/II HDAC inhibitors a homogenous, luminogenic HDAC I/II cell based assay was used to measure the relative activity of class I and II HDACs from cells. Wild type HCT-116 cells were used to screen Tox21 compound libraries for identifying class I/II HDAC inhibitors.
Tox21 Assay Protocol Summary: HCT-116 cells were dispensed at 1,500 per well in 5uL of culture medium into white solid bottom 1536-well plates (Greiner Bio-One, Monroe, NC) using a Multidrop Combi (Thermo Scientific, Waltham, MA) dispenser. The assay plates were incubated at 37 C and 5% CO2 for an overnight, and then 23nL of compounds dissolved in DMSO and positive control were transferred using a Pintool station (Wako, San Diego, CA). The assay plates were incubated at 37C and 5% CO2 for 2hr. After compound treatment, 4uL of CellTiter-Glo reagent (Promega Corporation, Madison, WI) was added to each well of the assay plates using Flying Reagent Dispenser (FRD, Aurora Discovery, San Diego, CA) and incubated the assay plates at room temperature for 30min. The luminescence signal was quantified using a ViewLux plate reader (Perkin Elmer, Shelton, CT).
With `NC(N)=S` the Potency was “inactive”.
In the case of `Cc1ccc(C(C)C)cc1`, the Potency is reported as “inactive”.
With `CC1(C)C(=O)N(Cl)C(=O)N1Cl` the Potency was “inactive”.
With `COc1c2ccoc2cc2oc(=O)ccc12` the Potency was “inactive”.
With `OCCOCCOCCOCCOCCO` the Potency was “inactive”.
In the case of `Clc1cccc(Cl)c1NC1=NCCN1`, the Potency is reported as “inactive”.
In the case of `O=c1n(CCCN2CCN(c3cccc(Cl)c3)CC2)nc2ccccn12`, the Potency is reported as “inactive”.
For `CCCN(CCC)C(=O)SCC`, the Potency was “inactive”.
With `Cc1cc(C)cc(O)c1` the Potency was “inactive”.
With `COc1ccccc1[N+](=O)[O-]` the Potency was “inactive”.
In the case of `CCCCCCCCCCCC(=O)N(C)CC(=O)O`, the Potency is reported as “inactive”.
With `C[Si](C)(C)N[Si](C)(C)C` the Potency was “inactive”.
For `CC(O)CNCC(C)O` (stereo not given), the Potency was “inactive”.
For `CN=C(NC#N)NCCSCc1nc[nH]c1C`, the Potency was “inactive”.
With `C=C1C[C@]23C[C@@]1(O)CC[C@H]2[C@@]12C=C[C@H](O)[C@@](C)(C(=O)O1)[C@H]2[C@@H]3C(=O)O` the Potency was “inactive”.
In the case of `Cc1ccc([N+](=O)[O-])cc1N`, the Potency is reported as “inactive”.
With `O=[N+]([O-])c1cc(C(F)(F)F)ccc1Cl` the Potency was “inactive”.
For `CC(=O)OCc1ccc2c(c1)OCO2`, the Potency was “inactive”.
In the case of `CCCCCCCC(=O)O`, the Potency is reported as “inactive”.
In the case of `CCc1cccc(CC)c1N`, the Potency is reported as “inactive”.
With `CCCCCNCCCCC` the Potency was “inactive”.
In the case of `CCc1cccc(O)c1`, the Potency is reported as “inactive”.
For `CS(=O)(=O)c1ccc(Cl)cc1`, the Potency was “inactive”.
For `NC(=O)NC(N)=O`, the Potency was “inactive”.
With `O=C(O)Cc1c[nH]c2ccccc12` the Potency was “inactive”.
With `CC/C(C)=N/O` the Potency was “inactive”.
In the case of `COc1ccc2cc3[n+](cc2c1OC)CCc1cc2c(cc1-3)OCO2`, the Potency is reported as “inactive”.
With `O=C(Cl)c1ccc(C(=O)Cl)cc1` the Potency was “inactive”.
In the case of `C=CC(=O)NCOCCCC`, the Potency is reported as “inactive”.
In the case of `CC(=O)Nc1ccc(CC(=O)O)cc1`, the Potency is reported as “inactive”.
In the case of `CCCCCC(C)=O`, the Potency is reported as “inactive”.
In the case of `CC(=O)OC[C@H]1O[C@@](COC(C)=O)(O[C@H]2O[C@H](COC(C)=O)[C@@H](OC(C)=O)[C@H](OC(C)=O)[C@H]2OC(C)=O)[C@@H](OC(C)=O)[C@@H]1OC(C)=O`, the Potency is reported as “inactive”.
With `O=c1c(O)c(-c2ccc(O)c(O)c2)oc2cc(O)cc(O)c12` the Potency was “inactive”.
With `COCN(COC)c1nc(N(COC)COC)nc(N(COC)COC)n1` the Potency was “inactive”.
For `CCOC(=O)c1ccc(O)cc1`, the Potency was “inactive”.
For `Cc1ccccc1Cl`, the Potency was “inactive”.
With `CCOC(=O)CC(=O)OCC` the Potency was “inactive”.
With `CC(CN1c2ccccc2Sc2ccccc21)N(C)C` (stereo not given) the Potency was “inactive”.
In the case of `Cc1cc(CC(=O)O)n(C)c1C(=O)c1ccc(Cl)cc1`, the Potency is reported as “inactive”.
For `CCCCCCCCC(=O)O`, the Potency was “inactive”.
